Results taken from PubChem BioAssay.
The source made the active and inactive calls. Unless noted, how the calls were made is not given here.

Columns and labels:
[1] = test system: Wnt5a (protein binding on small-molecule microarray); test: Wnt5a binders on small-molecule microarray, primary screen, biophysical, 635/667 nm fluorescence (AID 1142); settings: 635 nm fluorescence, higher = more signal;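 further: fluorescence read at 667 nm with signal to noise per printed feature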
[2] = cell viability in Huh7 cells, primary screen, cytotoxicity control for HCV replication inhibitor project, CellTiter-Glo luminescence, basal, 48 h (AID 1143); settings: Huh7 HCV replicon, higher = more signal, called active from +8 up or from −8 down;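 further: Huh7 hepatoma cells carrying a hepatitis C replication reporter with no stimulus; test concentration not given here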
[3] = P. aeruginosa biofilm formation inhibitors, primary screen, PAO1 strain, BacTiter-Glo luminescence, LB-PBS (AID 1144); settings: 12 h, higher = more signal
[4] = CREB reporter modulators without forskolin, primary screen, cell-based, PC12, CRE-LacZ reporter, unstimulated (AID 1145); settings: no forskolin, luminescence, 4.5 h, higher = more signal, called active from +8 up or from −8 down
[5] = CREB reporter modulators under forskolin, primary screen, cell-based, PC12, CRE-LacZ reporter, forskolin-stimulated (AID 1146); settings: luminescence, 4.5 h, higher = more signal, called active from +8 up or from −8 down;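 further: PC12 cells with 6xCRE LacZ reporter stimulated by forskolin 10 µM; beta-galactosidase reporter signal reflecting CREB driven transcription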
[6] = molecular target: Streptavidin (Streptomyces avidinii) (UniProt P22629); test: streptavidin binders on small-molecule microarray, primary screen, artefact control for SMM compound annotation, biophysical, 635/667 nm fluorescence (AID 1147); settings: streptavidin binding, higher = more signal;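 further: signal reflects streptavidin binding to arrayed compounds as a control protein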
[7] = small-molecule binders of probe aInhba, primary screen, biochemical, small-molecule microarray, 635/667 nm fluorescence (AID 1148); settings: higher = more signal;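 further: score merges 667nm spot fluorescence with signal-to-noise for antibody binding to printed compounds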
Torsin-1A (Homo sapiens) [8] = molecular target: Torsin-1A (Homo sapiens) (UniProt O14656); test: torsin A binders from cell lysate, primary screen, small-molecule microarray, wild-type, 635/667 nm (AID 1149); settings: COS7 hTOR1A-WT lysate, 635 nm fluorescence, higher = more signal
Torsin-1A (Homo sapiens) [9] = molecular target: Torsin-1A (Homo sapiens) (UniProt O14656); test: small-molecule binders of mutant TOR1A in lysate, primary screen, cell lysate, small-molecule microarray, COS7 lysate, 635/667 nm fluorescence (AID 1150); settings: COS7 hTOR1A mutant lysate, 635 nm fluorescence, higher = more signal;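 further: score pools 667 nm emission and signal to noise measuring lysate protein binding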
[10] = test system: Sonic hedgehog protein (Shh); test: small-molecule binders of Shh protein, primary screen, biochemical, small-molecule microarray, 635/667 nm fluorescence (AID 1151); settings: small-molecule microarray binding, 635 nm fluorescence; higher = more signal;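 further: Shh protein binding to compounds spotted on small-molecule microarray slides; score combines spot fluorescence intensity with signal-to-noise across triplicate slides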

Sequence of Torsin-1A (Homo sapiens) (O14656 whole entry, looked up): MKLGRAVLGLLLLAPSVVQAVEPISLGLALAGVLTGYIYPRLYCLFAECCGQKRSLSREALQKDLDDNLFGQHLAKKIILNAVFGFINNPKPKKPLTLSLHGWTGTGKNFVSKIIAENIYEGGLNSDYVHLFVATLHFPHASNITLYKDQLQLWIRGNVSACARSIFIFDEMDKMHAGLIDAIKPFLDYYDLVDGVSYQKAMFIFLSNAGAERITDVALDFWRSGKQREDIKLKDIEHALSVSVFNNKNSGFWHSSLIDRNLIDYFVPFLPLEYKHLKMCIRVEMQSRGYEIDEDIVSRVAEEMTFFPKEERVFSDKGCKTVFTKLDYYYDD
Sequence of Streptavidin (Streptomyces avidinii) (P22629 whole entry, looked up): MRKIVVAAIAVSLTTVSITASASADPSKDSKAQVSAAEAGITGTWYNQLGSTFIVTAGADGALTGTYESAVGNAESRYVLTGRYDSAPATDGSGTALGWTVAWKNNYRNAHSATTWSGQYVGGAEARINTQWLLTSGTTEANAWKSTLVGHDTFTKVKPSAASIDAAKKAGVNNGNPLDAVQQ

Structure (SMILES)	composite z-score [1]	z-score [2]	z-score [3]	z-score [4]	z-score [5]	composite z-score [6]	composite z-score [7]	composite z-score (Torsin-1A (Homo sapiens) [8])	composite z-score (Torsin-1A (Homo sapiens) [9])	composite z-score [10]
CC(C)[C@@H](C(=O)O)n1cc(C2(O)CCCCC2)nn1	0.265	-0.671 (inactive)	-0.78 (inactive)	-0.23 (inactive)	-0.669 (inactive)	0.306	-0.101	-0.0244	0.404	0.151
CCCNC(=O)[C@@H]1c2ccccc2C(=O)N(Cc2ccccc2OC)[C@H]1c1ccc(CO)cc1	0.304	-0.67 (inactive)	0.376 (inactive)	0.001 (inactive)	-0.312 (inactive)	0.867	-0.0066	-0.3	0.889	1.52
C=C(/C(=C/C[C@H](OC(=O)c1ccncc1)c1ccc(OCCO)cc1)c1cc(C(=O)OC)ccc1OC)C(C)C	-0.0134	-3.91 (inactive)	-0.518 (inactive)	3.9 (inactive)	-0.359 (inactive)	1.23	-0.016	-0.511	0.284	0.711
C#CCN1[C@@H](Cc2ccc(O)cc2)C(=O)O[C@H](Cc2ccccc2)[C@@H]1/C=C/C1CC1	0.0515	-4.07 (inactive)	1.75 (inactive)	15.1 (active)	1.42 (inactive)	-0.196	-0.224	0.161	0.364	0.284
COCCOC(=O)N1C(=O)[C@@]2(c3cc(C#CC4(O)CCCCCC4)ccc31)[C@H](C(=O)Nc1nc3ccccc3s1)[C@H]1C(=O)O[C@H](c3ccccc3)[C@H](c3ccccc3)N1[C@@H]2c1ccccc1OCCO	0.82	-2.5 (inactive)	0.451 (inactive)	0.212 (inactive)	-0.192 (inactive)	0.845	-0.0762	0.61	0.144	0.976
CCOC(=O)C[C@H]1[C@H](OC(=O)c2ccc(-c3ccccc3)cc2)[C@@H](NC(=O)c2ccccc2)c2cc(OCCCO)ccc2N1C(=O)c1ccc2ccccc2n1	0.278	0.775 (inactive)	0.577 (inactive)	-0.882 (inactive)	-0.127 (inactive)	0.255	0.368	0.181	0.757	-0.0315
O=C(O)[C@H]1C[C@H]2C(=O)N3CCC[C@H]3C(=O)N2[C@H]1c1ccc(O)cc1	-0.32	-0.44 (inactive)	-0.0598 (inactive)	-0.122 (inactive)	-0.233 (inactive)	-1.29	-0.122	0.244	0.109	0.0164
CC(C)NC(=O)[C@@]1(Cc2ccccc2I)c2ccccc2C(=O)N(Cc2ccccc2Cl)[C@H]1c1ccc(CO)cc1	0.361	-2.21 (inactive)	0.5 (inactive)	-0.464 (inactive)	-0.0764 (inactive)	0.746	-0.0557	0.214	0.891	1
C=CCNC(=O)[C@H]1[C@@H]2C(=O)O[C@@H](c3ccccc3)[C@@H](c3ccccc3)N2[C@@H](c2ccc(OCCO)cc2)[C@]12C(=O)Nc1ccc(C#CCC(C(=O)OC)C(=O)OC)cc12	0.256	-1.19 (inactive)	0.626 (inactive)	-0.728 (inactive)	0.323 (inactive)	1.17	0.0816	0.332	0.862	0.984
O=C1[C@H]2C=C(I)[C@H](C[C@@H]2OCCCCO)[C@@]12CO2	-0.163	0.634 (inactive)	-0.0455 (inactive)	-0.235 (inactive)	1.6 (inactive)	-0.162	-0.025	0.953	0.625	0.745
COc1ccc([Si](C)(C)[C@@H]2[C@@H](CCn3cc([C@H](O)c4ccccc4)nn3)O[C@]3(C(=O)N(Cc4cccc(N5CCC5=O)c4)c4ccccc43)[C@H]2C)cc1	-0.166	-2.43 (inactive)	-1.1 (inactive)	-0.272 (inactive)	-0.144 (inactive)	0.0185	-0.0477	0.423	0.0953	0.71
C=CCOC(=O)[C@H]1[C@@H]2C(=O)O[C@@H](c3ccccc3)[C@@H](c3ccccc3)N2[C@@H](c2ccc(OCCOC(=O)[C@@H]3C[C@@H]4C(=O)N5CCC[C@H]5C(=O)N4[C@@H]3c3cccc(OCCO)c3)cc2)[C@]12C(=O)Nc1ccc(I)cc12	0.535	-0.402 (inactive)	-0.615 (inactive)	0.423 (inactive)	-0.633 (inactive)	0.763	0.944	0.821	0.573	2.18
O=C(O)[C@H](Cc1ccccc1)n1cc(-c2ccccc2)nn1	0.469	0.594 (inactive)	0.192 (inactive)	1.56 (inactive)	0.219 (inactive)	0.572	-0.0494	0.0641	0.804	0.172
CCCCC(=C=CC[C@@H](O)c1ccc(CO)o1)CCO	0.136	-0.0181 (inactive)	-0.748 (inactive)	2.69 (inactive)	-1.19 (inactive)	-0.419	0.185	0.867	0.359	1.37
CO[C@H]1O[C@H](CO)[C@@H](OC(=O)Nc2ccccc2)[C@@H]2OC(=O)[C@@H](Cc3ccc4ccccc4c3)C/C=C/C[C@H](Cc3ccc4ccccc4c3)C(=O)O[C@@H]12	0.49	-3.61 (inactive)	-1.4 (inactive)	0.502 (inactive)	-0.757 (inactive)	0.31	-0.0494	0.643	1.87	0.662
OB1C=CCC(CCc2ccccc2)O1 (stereo not given)	-0.248	-2.16 (inactive)	-1.35 (inactive)	0.672 (inactive)	-1.28 (inactive)	-0.492	-0.385	-0.459	-0.643	0.192
O=C1C2C=CC(C(O)c3ccc4c(c3)OCO4)N(Nc3ccc([N+](=O)[O-])cc3)C2C(=O)N1c1ccccc1 (stereo not given)	-0.0509	-0.954 (inactive)	0.105 (inactive)	-0.116 (inactive)	-0.222 (inactive)	0.145	-0.0178	-0.0053	0.17	-0.199
O=C1OCCC=C[C@H]2OC34C=CCN(c5ccc(Cl)cc5)C(=O)[C@H]3N(CCCO)C(=O)[C@@H]4C12 (stereo not given in full)	-0.047	-2.24 (inactive)	-0.925 (inactive)	-0.35 (inactive)	-0.336 (inactive)	-0.414	-0.227	-0.531	-1.56	0.0088
O=C1N(CCS(=O)(=O)c2ccccc2)c2ccccc2[C@@H]2OC(c3ccc(OCCCO)cc3)=N[C@]12Cc1ccccc1	-0.0372	-3.61 (inactive)	-0.157 (inactive)	1.26 (inactive)	-1.77 (inactive)	0.14	0.0091	0.422	0.208	1.95
CO[C@H]1O[C@H](CO)[C@@H](OC(=O)Nc2ccc(Br)cc2)[C@@H]2OC(=O)[C@H](Cc3cccc(Br)c3)C/C=C/C[C@@H](Cc3cccc(Br)c3)C(=O)O[C@@H]12	-0.149	-5.6 (inactive)	-2.06 (inactive)	-0.878 (inactive)	0.243 (inactive)	-0.174	0.0387	-0.541	0.384	1.58
CN1C(=O)C2C=CC(C(O)c3c(F)cccc3Cl)N(NC(=O)OC(C)(C)C)C2C1=O (stereo not given)	0.213	0.736 (inactive)	0.232 (inactive)	0.622 (inactive)	0.947 (inactive)	1.18	0.181	0.622	0.591	-0.0049
C=CCC(OC(C)=O)[C@@H]1[C@@H](N(Cc2ccc(-c3cccc(C(F)(F)F)c3)o2)C(=O)c2cccc3ccccc23)c2cc(OCCCO)ccc2N1C(=O)Cc1ccc2ccccc2c1 (stereo not given in full)	-0.078	-0.952 (inactive)	0.318 (inactive)	0.307 (inactive)	0.848 (inactive)	-0.253	0.374	1.34	-0.361	0.248
COc1ccc([Si](C)(C)[C@@H]2[C@@H](CCO)O[C@]3(C(=O)N(Cc4cccc(N5CCOC5=O)c4)c4ccccc43)[C@H]2C)cc1	0.183	-5.47 (inactive)	-0.631 (inactive)	8.62 (active)	-0.905 (inactive)	0.424	0.0569	0.531	0.226	0.529
COCCOC(=O)N1C(=O)[C@@]2(c3ccccc31)[C@H](C(N)=O)[C@H]1C(=O)O[C@H](c3ccccc3)[C@H](c3ccccc3)N1[C@@H]2c1ccc(O)cc1	0.169	-2.51 (inactive)	-0.166 (inactive)	-0.375 (inactive)	0.06 (inactive)	-0.432	-0.204	0.603	0.779	0.105
COC(=O)c1c(CC[C@@H](CO)NC(=O)N[C@H](Cc2ccccc2)Cn2cc(-c3ccccn3)nn2)oc(C(C)=O)c1C(=O)OC	-0.293	-0.105 (inactive)	0.542 (inactive)	0.367 (inactive)	0.453 (inactive)	0.946	-0.105	0.813	0.0502	0.248
[N-]=[N+]=NCc1ccccc1[C@H]1OC(c2ccc(OCCCO)cc2)=N[C@@]1(Cc1ccccc1)C(=O)N1CCCCC1	1.5	-5.29 (inactive)	0.437 (inactive)	-0.16 (inactive)	0.357 (inactive)	0.733	0.204	0.178	0.392	0.413
O=C1C2C=CC(C(O)c3cc(C(F)(F)F)cc(C(F)(F)F)c3)N(Nc3ccccc3)C2C(=O)N1c1ccccc1 (stereo not given)	0.0943	-1.01 (inactive)	-1.35 (inactive)	-0.326 (inactive)	0.501 (inactive)	-0.374	-0.0136	0.702	1.18	-0.857
COCCOC(=O)N1C(=O)[C@@]2(c3cc(C#CC4(O)CCCCCC4)ccc31)[C@H](c1ccccc1OCCO)N1[C@H](c3ccccc3)[C@H](c3ccccc3)OC(=O)[C@H]1[C@@H]2C(=O)N1CCc2cc(OC)c(OC)cc2C1	0.305	-3.17 (inactive)	-0.665 (inactive)	-1.29 (inactive)	1.03 (inactive)	0.738	-0.0496	0.0651	0.336	1.11
NC(=O)N1C(=O)C2C(C1=O)C1C=C(CCCO)C2C(C2CC2)N1Cc1cc2c(cc1Br)OCO2 (stereo not given)	-0.219	-0.387 (inactive)	1.44 (inactive)	4.37 (inactive)	0.0317 (inactive)	0.129	-0.157	0.0457	0.28	0.195
